Among the data in the OligoGym collection are sensor-assay potency score (higher = more potent) values, retold here.
Also: reference of the scale not given here.

One test has as its target KBTBD12. The experiment in a line: pooled miR-30 sensor sort-seq; sequence = guide strand. Particulars: shRNA.
As to TATGTCTTGATCTGATTCCTGA, the sensor-assay potency score (higher = more potent) is 0.119.

In turn, TTCTTTGTTATGATTTACCCAT had a sensor-assay potency score (higher = more potent) of -0.456.

Sequence TTGTCTTGACCTACACAGCCAA displayed a sensor-assay potency score (higher = more potent) of -0.566.

Another test concerns the target KCNAB2. The description is as above. Particulars: shRNA.
Sequence TAGACTTCTGCTGTATCGAAGA registered a sensor-assay potency score (higher = more potent) of -0.756. With TGACAGTTTCGGAAGGACCTGT, the sensor-assay potency score (higher = more potent) was determined as 0.657. Still for that read-out and setting: with AATACTATCAATCTCGTGGATA the figure was -1.21. On the same count and under the same terms, with TTTCTCACGCTGGAACATGTGG the figure was -0.804; with TTCGATTATGTGCTTCCTGGAC, -0.692; with ATGATCTCCATGGAGCTCCAGC, -1.53.

For the sequence CAAAATACTATCAATCTCGTGG, the sensor-assay potency score (higher = more potent) is -0.486.

In turn, TTCCTGTAGATCATCCCGGGGG returned a sensor-assay potency score (higher = more potent) of -0.0548.

Sequence TTGGTGGTGATGACGAGGCTGG returned a sensor-assay potency score (higher = more potent) of -0.706. On the same count and under the same terms, with TTCTGCTGTATCGAAGAGGTTG the figure was -0.594; with TATCTTGTGGAACAGCTCCGGC, -1.17. Same read-out and setting: with TTTCAGACCTTCGATTATGTGC the figure was -0.469.

A further test concerns the target KCNB1. The description is as above. Particulars: shRNA.
The sequence TTAGTTTTCATGGAACTCTTGG yielded a sensor-assay potency score (higher = more potent) of 0.191. The same measure, in the same setting: with TACATGTCTTCCAACTGCTGAA the figure was -0.486; with TACTTTGTCTTTCTTACCCATA, -1.04; with TAGAAGTTGAGGATGGAGGTGA, 0.819. Take TACTCGTTGTCGTCGAGGCTGT: the sensor-assay potency score (higher = more potent) is -0.424. The same measure, in the same setting: with TTGAACTTGGTGTCGTCCTCAT the figure was 0.219; with TAGATCTCGTCGATGCCCCAGT, -0.693; with TTTGAACTTGGTGTCGTCCTCA, 0.816. Same read-out and setting: with TTCATCTGCTCTTTCTTCTGGT the figure was 0.512; with TTTTCTCCGATCTTGTCCCCGT, -0.234; with TTTCTCAACCACAATGTCCATC, -0.571.

The next test deals with KCNC1. The test is described as above. The following applies: shRNA.
Consider ATGAACTCTACCTTGTTGGGGC, for which the sensor-assay potency score (higher = more potent) was determined as 0.181. The same measure, in the same setting: with TTTCTTTGGTAGTTTCTGCTTA the figure was 0.312; with TAGTAGTTCAGGATGTGCGCGA, 0.436.

On to TTCAGTTTGGAATCTGCTCTGT, for which the sensor-assay potency score (higher = more potent) came to 0.183. On the same count and under the same terms, with TACTTAGCAATGACAGGGCTTT the figure was -0.252.

The sequence TTCTTTGGTAGTTTCTGCTTAG returned a sensor-assay potency score (higher = more potent) of -0.569. Same read-out and setting: with TTTTCTTTGGTAGTTTCTGCTT the figure was -0.644; with TTGATGAACTCTACCTTGTTGG, 0.0525.

Sequence TTCTTGATGAACTCTACCTTGT registered a sensor-assay potency score (higher = more potent) of -0.835.

The sequence TTGCGTGCCATTGCGAACGTTC gave a sensor-assay potency score (higher = more potent) of -0.65. Still for that read-out and setting: with TAAGGAGTAATACATCCCGAAA the figure was -1.65; with AATTTCTAAAATTTCTTCCTGG, 0.198.
